# From PubChem BioAssay AID588342 (National Center for Advancing Translational Sciences (NCATS), 2011)
# Hit rate of the full screen: of about 360,000 compounds, about 25,000 (6.9%) were called active. About 9% were inconclusive and are not listed. Many of the other results were omitted from the sample, so actives are more common in it than they were. Values without a mark were called inactive. Calls follow the shape of the dose curve; as a rule, active = well fitted inhibition curve with a large enough effect; inconclusive = small, poorly fitted or top-dose-only effect; inactive = flat fitted curve, though single readings scatter.
# Biological target: Luciferin 4-monooxygenase (Photinus pyralis) (UniProt P08659)
# Sequence (P08659 whole entry, looked up): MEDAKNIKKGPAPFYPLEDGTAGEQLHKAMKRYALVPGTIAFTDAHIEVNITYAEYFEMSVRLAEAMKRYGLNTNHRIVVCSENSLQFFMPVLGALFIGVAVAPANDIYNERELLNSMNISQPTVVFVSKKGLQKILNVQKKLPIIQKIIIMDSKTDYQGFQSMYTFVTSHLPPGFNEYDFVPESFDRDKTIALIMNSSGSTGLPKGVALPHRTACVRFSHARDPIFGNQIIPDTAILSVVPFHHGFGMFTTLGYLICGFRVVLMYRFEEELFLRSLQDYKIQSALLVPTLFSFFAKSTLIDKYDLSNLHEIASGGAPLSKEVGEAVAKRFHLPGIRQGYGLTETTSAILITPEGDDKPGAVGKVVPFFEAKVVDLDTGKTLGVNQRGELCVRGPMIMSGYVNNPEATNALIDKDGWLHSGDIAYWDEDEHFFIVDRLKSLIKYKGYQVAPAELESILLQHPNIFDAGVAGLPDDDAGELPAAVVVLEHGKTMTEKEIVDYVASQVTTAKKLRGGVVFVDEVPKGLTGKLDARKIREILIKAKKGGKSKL
# Assay: qHTS profiling assay for firefly luciferase inhibitor/activator using purifed enzyme and Km concentrations of substrates (counterscreen for miR-21 project); also: nearly all actives have a fitted effect of over 55% in size;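 as to activity change, negative = inhibition: plate controls were vehicle for no effect and reference inhibitor for full effect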
# Conditions: purified FLuc, luminescence inhibition; series mostly up to 57.5 µM; activity change, negative = inhibition: at the top concentration
# Summary of the method: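 Biochemical qHTS of compounds, final roughly 60 µM downward over six points, against 10 nM purified firefly luciferase using Km concentrations of substrates (10 uM D-luciferin, 10 uM ATP) in Tris acetate pH 7.5 buffer; luminescence output.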
# Potency is read from the fitted curve at half-maximal effect.
Structure (SMILES),"activity change, negative = inhibition",Potency
CCn1nc(C)c(/C=N/NC(=O)Cc2ccc(Cl)cc2)c1C,,15.1 µM (active)
CC(=O)OC1=C(C(C)=O)N(Cc2ccccc2)S(=O)(=O)c2ccccc21,-2.47%,
CCCn1c(=O)c(-c2ccccc2)c(O)c2ccccc21,3.5%,
COc1ccccc1CNC(=O)c1ccc(-n2c(C)cc3c2CCCC3)cc1,-0.838%,
O=C(CCc1nc(CN2CCN(S(=O)(=O)c3ccc(Br)cc3)CC2)no1)N1CCCCC1,-2.89%,
CCOC(=O)Cn1c(=O)n(Cc2ccc(OC)cc2)c(=O)c2cccnc21,2.41%,
O=C(O)c1ccccc1NC(=O)c1ccccc1-c1ccccc1C(=O)O,-3.24%,
COc1ccc(Cl)cc1NC(=O)CSc1nc(=O)[nH]c2c1CCCC2,-11.4%,
CC(=O)c1ccc(S(=O)(=O)N(C)CCCC(=O)N(C)Cc2ccccc2F)cc1,2.93%,
COc1ccc(NC(=O)C2CCN(c3ccc(Sc4ccc(C)cc4)nn3)CC2)c(OC)c1,4.7%,
COc1ccc(CCNc2ncnc3onc(-c4ccc(Cl)cc4)c23)c(OC)c1,0.978%,
COc1cccc(N2CC(NC(=O)c3ccc4ccccc4c3)CC2=O)c1 (stereo not drawn),-1.3%,
Cc1ccc(-c2onc(C)c2C)cc1S(=O)(=O)Nc1ccccn1,-14.3%,
CC(C)(Oc1ccc(Cl)cc1)C(=O)OCC(=O)NCCc1ccc(S(N)(=O)=O)cc1,0.709%,
CCN1CCN(C(=O)CSc2ccc(C)cc2)CC1,-14.3%,
COC(=O)C1CCN(C(=O)c2ccc3oc(Cc4ccc(Cl)cc4)nc3c2)CC1,1.04%,
CCOC(=O)c1c(NC(=O)c2ccc(S(=O)(=O)N(CC)CC)cc2)sc2c1CCCCC2,-3.1%,
CCCCN(CC(=O)Nc1cccc(S(=O)(=O)N2CCCC2)c1)Cc1nc2ccccc2c(=O)[nH]1,-1.73%,
CCCCOc1ccc(C(=O)Nc2cccc(-c3nc4ccccc4o3)c2C)cc1,0.726%,
O=C(CSc1ncc(CO)n1Cc1ccc(F)cc1)NCc1ccco1,2.1%,
CCOc1ccc(OCc2cccc(C(=O)N(CC)CC)c2)cc1,,1.2 µM (active)
CCOc1ccc(C(=O)CCN2CCOCC2)cc1,1.6%,
Cc1ccccc1CSc1nc2c([nH]c3ccccc32)c(=O)n1C,-1.85%,
O=[N+]([O-])c1ccc(N/N=C/c2ccccc2)cc1,,19 µM (active)
O=C(N/N=C/c1ccc([N+](=O)[O-])cc1)c1c[nH]c2ccccc12,-17.6%,
O=C(NCc1ccc(F)cc1)c1ccc(Cn2c(SCc3ccc(F)cc3)nc3cccnc32)cc1,,4.78 µM (active)

Structure (SMILES),"activity change, negative = inhibition",Potency
Cc1ccc(NC(=O)NC(=O)c2ccccc2)cc1F,-17.7%,
C[C@H](NC(=O)c1[nH]cnc1C(=O)Nc1nccs1)c1ccccc1,-2.61%,
CCOc1cc(C(=O)Nc2nnc3n2CCS3)cc(OCC)c1OCC,-0.836%,
O=C(COC(=O)c1cccs1)NCc1cccs1,-19.2%,
COc1cccc(/C=C2\C=C(c3ccc(C)cc3)OC2=O)c1OC(C)=O,,15.1 µM (active)
COc1ccc(S(=O)(=O)N2CCOC23CCN(S(=O)(=O)c2ccc([N+](=O)[O-])cc2)CC3)cc1,6.4%,
Cc1cc(OCC(=O)NCC2(N(C)C)CCCCC2)cc(C)c1Cl,-0.865%,
COc1ccc(CNc2nc(-c3ccc(Cl)cc3)cc(C(F)(F)F)n2)cc1,-3.26%,
COc1ccccc1CNS(=O)(=O)c1cc(C(=O)NCc2ccccn2)c(Cl)cc1Cl,1.54%,
O=[N+]([O-])c1ccc2c(c1)C(N1CCOCC1)/C(=C/C1(O)CCCCC1)O2 (stereo not drawn),-4.29%,
Cc1ccc(C)n1-c1nnc(N2CCC(C(=O)NCc3ccc(F)cc3)CC2)s1,-3.4%,
O=S(=O)(Nc1ccc2nc(N3CCOCC3)sc2c1)c1ccccc1,,21.3 µM (active)
CCCCC(=O)NCc1ccc(F)cc1,0.712%,
CC1CCCN(c2ccc(C(=O)NCCc3ccccc3)cn2)C1 (stereo not drawn),,7.57 µM (active)
COc1ccccc1NC(=O)C(C)OC(=O)CC1CCCC1 (stereo not drawn),4.56%,
C/C(=N\NC(=O)CNC(=O)C(c1ccccc1)c1ccccc1)c1ccc(C)cc1,2.35%,
Cc1ccc(-n2ncc3c(NCCCn4ccnc4)ncnc32)cc1Cl,,12 µM (active)
O=C(NC1(C(F)(F)F)N=C(c2ccccc2)N(C2CCCCC2)C1=O)c1ccccc1F (stereo not drawn),-5.4%,
CN(c1ccccc1)c1ccc(/C=c2\s/c(=C(/C#N)C(=O)C(C)(C)C)n(Cc3ccco3)c2=O)cc1,,15.1 µM (active)
Cc1cc(Nc2ccccc2)n(C(=O)c2ccc(N)cc2)n1,,9.53 µM (active)
Cc1ccc(C)c(N2CCN(C(=O)CCc3nc4ccccc4[nH]3)CC2)c1,0.47%,
CCN(c1ncnc2c1cnn2-c1ccc(C)cc1)C1CCCCC1,,2.13 µM (active)
Cc1nc2nc(SCC(=O)N(Cc3ccccc3)C(C)C)nn2c(C)c1Cc1ccccc1Cl,1.64%,
CCN1CCCC1CNC(=O)c1cc2cc(OC)c(OC)cc2[nH]1 (stereo not drawn),0.324%,
O=C(CN1CCc2cc3c(cc2C1)OCCCO3)Nc1ccccc1,-8.71%,
CCN(CCCNC(=O)c1c(C)oc2ncn(CC(C)C)c(=O)c12)Cc1ccccc1,-0.305%,

Structure (SMILES),"activity change, negative = inhibition",Potency
CCOc1cc(/C=C2\C(=N)N3N=C(C)SC3=NC2=O)ccc1OCCOc1ccccc1,1.67%,
O=C(COC(=O)CCc1nc2ccccc2c(=O)[nH]1)Nc1ccc(N2CCOCC2)cc1,2.6%,
COc1ccc(C(=O)Nc2onc3c2CCCC3)cc1,,0.601 µM (active)
COc1cccc(CNC(=O)CN2C(=O)NC(Cc3ccccc3)(c3ccccc3)C2=O)c1 (stereo not drawn),0.778%,
Oc1cc(O)c2c(c1)OC(c1ccc(O)c(O)c1)C(O)C2 (stereo not drawn),5.83%,
O=C(Nc1ccc(O)c(-c2nc3ccccc3o2)c1)c1ccc(-c2cccc(Cl)c2)o1,,inactive
COc1ccccc1CNC(=O)C(=O)NCC(c1ccco1)S(=O)(=O)c1ccc(F)cc1 (stereo not drawn),5.2%,
CCOc1ccccc1-c1cc(C(=O)N2CCOCC2)c2ccccc2n1,0.51%,
CCOC(=O)c1ccc(N2C(=O)c3n[nH]c(C)c3C2c2ccc(O)c(OC)c2)cc1 (stereo not drawn),6.1%,
CCCc1nc2ccccc2c(=O)n1/N=C/c1ccc(O)c(O)c1,1.87%,
COC(=O)c1ccc(S(=O)(=O)N2CCc3ccccc3C2)cc1,1.73%,
Cc1cc(C)c2nc(NC(=O)C3CCCO3)sc2c1 (stereo not drawn),,3.79 µM (active)
COc1ccc(CCNC(=O)c2cc3cccc4c3n2CC(C)S4)c(OC)c1OC (stereo not drawn),-16.9%,
O=C(Nc1ccccc1N1CCCC1)c1ccc(F)c(S(=O)(=O)N2CCOCC2)c1,0.53%,
Cc1ccc(N(C)C(=O)C2CCN(S(=O)(=O)c3ccc4c(c3)CCCN4C(=O)C3CCC3)CC2)cc1,-2.8%,
Cc1ccc(N=Cc2c(O)n(-c3nccs3)c(=O)c3ccccc23)c(C)c1,6.42%,
CC(=O)n1c(C=Nc2ccccc2)c(O)c2ccccc21,,16.9 µM (active)
CC(O)c1nc2ccccc2n1Cc1ccc([N+](=O)[O-])cc1 (stereo not drawn),-2.35%,
Cc1nnsc1C(=O)N/N=C/c1ccccc1Cl,-0.786%,
O=C(Nc1ccccc1N1CCN(c2ccccc2)CC1)c1cccc(F)c1,-0.474%,
COc1cc(OC)c(/C=N/NC(=O)c2ccc([N+](=O)[O-])cc2)cc1Br,-14.7%,
Cc1ccc(C(=O)Nc2ccc3c(c2)OCO3)cc1S(=O)(=O)N1CCCCC1,,16.9 µM (active)
Cc1cc(=O)oc2cc(NC(=O)C(C)Oc3ccccc3)ccc12 (stereo not drawn),-4.58%,
CCOc1ccccc1NC(=O)Cn1c(=O)n(Cc2ccccc2)c(=O)c2c(C)c(C(=O)N(C)C)sc21,2.47%,
Cc1ccccc1CN1CCC(CNC(=O)c2c(C)oc3ncnc(N4CCCCC4)c23)CC1,-3.54%,
COc1cccc(/C=C/c2ccc3ccccc3n2)c1OC(C)=O,,5.36 µM (active)

Structure (SMILES),"activity change, negative = inhibition",Potency
CCOC(=O)C1CCN(c2ncnc3c2c(-c2ccccc2)cn3-c2ccc(C)cc2)CC1,-7.38%,
Cc1cc(=O)n2[nH]c(-c3cccc(Cl)c3)cc2n1,,15.1 µM (active)
O=C(CCN1C(=O)C2C3CCC(C3)C2C1=O)Nc1ccc(Cl)cc1Cl (stereo not drawn),-0.123%,
O=C(NNS(=O)(=O)c1ccc(F)cc1)c1cnccn1,0.8%,
CC(C)c1ccc(NC(=O)COC(=O)c2ccc(CN3CCCC3=O)cc2)cc1,-0.471%,
CCOc1ccc(N(CC)C(=O)c2noc3c2COc2ccc(C)cc2-3)cc1,-2.9%,
Cc1ccc2nc(-c3ccc(NC(=O)c4cccnc4)cc3)oc2c1,,5.36 µM (active)
O=C(CCCn1c(=O)c2cccn2c2cccnc21)NCc1ccc(F)cc1,7.61%,
COc1cccc(/C=N/Nc2ncc(C(F)(F)F)cc2Cl)c1O,-8.77%,
Cc1ccc(S(=O)(=O)n2nc(-c3ccc(Cl)cc3)nc2NCc2ccccc2)cc1,-1.94%,
CC(=O)Nc1ccc(C(=O)/C=C/c2ccc[nH]2)cc1,,8.49 µM (active)
COc1ccc(N2C(=O)NC(NS(=O)(=O)c3ccc(Cl)cc3)(C(F)(F)F)C2=O)cc1 (stereo not drawn),6.14%,
CCOc1ccc(NC(=O)c2cc(S(=O)(=O)N3CCCC3)c[nH]2)cc1,-4.94%,
O=C(O)c1ccccc1-c1ccccc1C(=O)Nc1cccc2ccccc12,-0.517%,
COCCN(C(=O)CSCc1ccc(C)cc1)c1c(N)n(CC(C)C)c(=O)[nH]c1=O,-1.29%,
CC(=O)c1ccc(N2CCN(CC(=O)Nc3ccccc3N3CCOCC3)CC2)cc1,-9.52%,
COc1ccc(C(=O)Nc2c(Cl)cc(Cl)cc2C(=O)N2CCC(C)CC2)cc1,1.11%,
CC(C)(C)N1CC(c2nc3ccccc3n2Cc2ccc(F)cc2)CC1=O (stereo not drawn),-0.554%,
Cc1ccc(C2=N/C(=C\c3ccc(OS(=O)(=O)c4ccc(C)cc4)cc3)C(=O)O2)cc1,-0.259%,
COC(=O)[C@]1(C)N[C@H](c2ccc(-c3ccc(Cl)c(Cl)c3)cc2)[C@@H]2C(=O)N(C)C(=O)[C@@H]21,,15.1 µM (active)
C=CCNC(=O)/C=C/c1ccc(C(C)C)cc1,,19 µM (active)
COc1ccccc1/C=C/c1nc(C#N)c(NC(C)c2ccccc2)o1 (stereo not drawn),-10.4%,
Cc1ccc(C)c(Cn2c(CCCNC(=O)C3CCCCC3)nc3ccccc32)c1,5.68%,
C[C@H](OC(=O)n1ccnc1)[C@@H]1O[C@@]2(C)CCC[C@@H]1O2,-2.13%,
Cc1ccc(NC(=S)NCc2ccccc2Cl)c(C)c1,-7.17%,
